The results in this text go back to the supplement of paper PMC6555819.

Holding throughout (test): PBM binding z-score (relative to random genomic background probes); higher = stronger binding; sequences stand for … in GC…GCGATTGACAGCGTAGAATGAAGG
The subject of assay [1] is FXR:RXRa (NR concentration 270 nM, RXRa partner concentration 90 nM). The essentials:
(§1)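 Custom Agilent 4×180K protein-binding microarrays carried double-stranded probes, each with a 34-nt variable region. These regions held direct-repeat seeds, single-nucleotide variants, half-site ablations and random human genomic background sequences. Ligand-free nuclear receptor dimers were incubated on the arrays for 1 h, antibodies against each partner (one per run) detected binding, and scanned fluorescence was regression-normalized. Binding z-scores take the random background probes as reference.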

Assay [2] deals with LXRa:RXRa (NR concentration 270 nM, RXRa partner concentration 90 nM). The essentials: as §1
For assay [3], the system named is LXRa homodimer (NR concentration 270 nM). The essentials: as §1
The test system of assay [4] is LXRb:RXRa (NR concentration 270 nM, RXRa partner concentration 90 nM). The essentials: as §1
In assay [5] the test system is LXRb homodimer (NR concentration 270 nM). The essentials: as §1
Assay [6] concerns PPARa:RXRa (NR concentration 270 nM, RXRa partner concentration 90 nM). The essentials:
as §1

Assay [7] has as its system PPARg:RXRa (NR concentration 180 nM, RXRa partner concentration 90 nM). The essentials: as §1
Assay [8] deals with PPARg:RXRa 270nM:90nM, anti-RXR (NR concentration 270 nM, RXRa partner concentration 90 nM). The essentials:
as §1

Assay [9] deals with PPARg:RXRa 30nM:10nM, anti-RXR (NR concentration 30 nM, RXRa partner concentration 10 nM). The essentials: as §1
The subject of assay [10] is PPARg:RXRa 90nM:30nM, anti-RXR (NR concentration 90 nM, RXRa partner concentration 30 nM). The essentials:
as §1

Assay [11] concerns PPARg:RXRa DBDmut IVT, anti-RXR (DBD mutation: RXRa K156A/R161A, NR concentration 270 nM, RXRa partner concentration 90 nM). The essentials:
as §1

The test system of assay [12] is PPARg:RXRa IVT, anti-PPARg (NR concentration 270 nM, RXRa partner concentration 90 nM). The essentials:
as §1

In assay [13] the test system is PPARg DBDmut:RXRa IVT, anti-PPARg (DBD mutation: PPARg1 K132A/R137A, NR concentration 270 nM, RXRa partner concentration 90 nM). The essentials: as §1
In assay [14] the test system is PPARg DBDmut IVT, anti-PPARg (DBD mutation: PPARg1 K132A/R137A, NR concentration 270 nM). The essentials:
as §1

In assay [15] the test system is PPARg homodimer (NR concentration 180 nM). The essentials:
as §1

The test system of assay [16] is PXR:RXRa (NR concentration 270 nM, RXRa partner concentration 90 nM). The essentials: as §1
The test system of assay [17] is PXR homodimer (NR concentration 270 nM). The essentials: as §1
For assay [18], the system named is RARa:RXR (NR concentration 270 nM, RXRa partner concentration 90 nM). The essentials:
as §1

Assay [19] has as its system RARa homodimer (NR concentration 270 nM). The essentials:
as §1

For assay [20], the system named is RARb:RXRa (NR concentration 270 nM, RXRa partner concentration 90 nM). The essentials:
as §1

In the case of GCTCGGAGGAAAAGGTCAGAGCTTTGTCCGTAGA, the PBM binding z-score in assay [1] is 2.6; in assay [2] it was 3.37; in [3], 0.256; in assay [4], 2.58; in assay [5] it was -0.596; in [6], 3.83. Further, the PBM binding z-score in [7] is 2.82; in [8] it was 4.46; in [9], 1.36; in assay [10] it was 4.22; in assay [11] it was -0.0327; in assay [12] it was 1.11. Besides, the PBM binding z-score in assay [13] is -1.39; in assay [14] it was -0.963; in assay [15] it was 1.55; in assay [16] it was 2.93; in assay [17], -0.551; in [18], 3.96. Besides, the PBM binding z-score worked out at 0.159 in [19] and 3.95 in assay [20].

Regarding GCTAGTTGGTCAGCAAAAGGTCACACACCGGTCG, the PBM binding z-score in assay [1] was 3.17; in assay [2], 4.15; in assay [3], 4.08; in assay [4], 3.94; in [5], 0.516; in assay [6], 4.17. For the same sequence, the PBM binding z-score in assay [7] turned out to be 2.48; in assay [8], 4.05; in [9], 1.79; in assay [10], 3.39; in assay [11], 0.999; in [12], 2.88. In addition, the PBM binding z-score in [13] is -0.1; in assay [14] it was -0.835; in assay [15], 4.56; in assay [16], 5.02; in assay [17], 1.32; in [18], 5.74. Also, the PBM binding z-score in [19] was 2.26; in assay [20] it was 4.37.

In the case of AGAACGAGGGCACGCTTAGTTGATAGCAGAGTAG, the PBM binding z-score in assay [1] is 0.731; in assay [2], 0.538; in [3], -0.173; in [4] it was 0.495; in assay [5], -0.638; in assay [6], 2.26. The PBM binding z-score amounted to 2.16 in [7]; 1.86 in [8]; 0.46 in assay [9]; 1.5 in assay [10]; 4.36 in [11]; 4.09 in [12]. The PBM binding z-score in assay [13] was 0.457; in assay [14], 0.676; in [15], 0.226; in assay [16], 0.718; in assay [17], -0.259; in [18], 1.06. In addition, the results for the PBM binding z-score in assay [19] and in assay [20] were -0.203 and 2.66, respectively.

Turning to TCATATAGGTAAAAGGTGAAAATCGGTGTGGTAA, the PBM binding z-score amounted to 2.32 in [1]; 2.08 in assay [2]; 0.347 in assay [3]; 2.14 in assay [4]; 0.2 in assay [5]; 5.34 in assay [6]. Moreover, the PBM binding z-score in assay [7] worked out at 9.36; in assay [8], 8.69; in assay [9], 8.68; in assay [10], 9.26; in [11], 5.1; in assay [12], 5.08. Moreover, the PBM binding z-score was 1.43 in assay [13]; 0.511 in assay [14]; 2.07 in [15]; 1.97 in assay [16]; 0.321 in assay [17]; 3.05 in assay [18]. The PBM binding z-score in assay [19] came out at 1.48; in [20], 1.78.

Turning to GCTGCTAGGTCAACTGATGTTCAGCTAAAGCTCG, the PBM binding z-score in [1] was determined as 4.01; in [2], 2.78; in assay [3] it was 0.062; in [4], 1.95; in [5], 0.048; in assay [6] it was 3.71. Further, the PBM binding z-score turned out to be 2.89 in assay [7]; 3.07 in [8]; 0.613 in assay [9]; 1.86 in assay [10]; 4.93 in [11]; 4.11 in assay [12]. Besides, the PBM binding z-score in assay [13] was -0.364; in assay [14] it was -1.06; in assay [15], 1.1; in [16], 1.64; in assay [17] it was -0.723; in [18] it was 2.27. For the same sequence, the PBM binding z-score in [19] was -0.512; in [20], 4.32.

Consider GCTTGTTGGTCAGTAAAAGGTCACACACCGGTCG, for which the PBM binding z-score turned out to be 3.14 in assay [1]; 4.29 in assay [2]; 4.58 in assay [3]; 4.04 in assay [4]; 1.25 in assay [5]; 4.42 in assay [6]. The PBM binding z-score in assay [7] is 3.2; in assay [8] it was 4.25; in assay [9] it was 2.37; in [10], 4.03; in [11] it was 1.37; in [12], 3.04. Moreover, the PBM binding z-score stood at 0.573 in [13]; 0.581 in [14]; 3.31 in assay [15]; 4.71 in assay [16]; 1.12 in assay [17]; 5.45 in [18]. Moreover, the PBM binding z-score in assay [19] worked out at 1.86; in [20] it was 4.32.
